Data: ChEMBL document CHEMBL2218924, “A broad activity screen in support of a chemogenomic map for kinase signalling research and drug discovery” (Biochem J, 2013)

How the values were obtained:
[1] = molecular target: T1, Protein kinase C zeta type (Homo sapiens) (UniProt Q05513); details: at 1 µM
T1 sequence (whole entry): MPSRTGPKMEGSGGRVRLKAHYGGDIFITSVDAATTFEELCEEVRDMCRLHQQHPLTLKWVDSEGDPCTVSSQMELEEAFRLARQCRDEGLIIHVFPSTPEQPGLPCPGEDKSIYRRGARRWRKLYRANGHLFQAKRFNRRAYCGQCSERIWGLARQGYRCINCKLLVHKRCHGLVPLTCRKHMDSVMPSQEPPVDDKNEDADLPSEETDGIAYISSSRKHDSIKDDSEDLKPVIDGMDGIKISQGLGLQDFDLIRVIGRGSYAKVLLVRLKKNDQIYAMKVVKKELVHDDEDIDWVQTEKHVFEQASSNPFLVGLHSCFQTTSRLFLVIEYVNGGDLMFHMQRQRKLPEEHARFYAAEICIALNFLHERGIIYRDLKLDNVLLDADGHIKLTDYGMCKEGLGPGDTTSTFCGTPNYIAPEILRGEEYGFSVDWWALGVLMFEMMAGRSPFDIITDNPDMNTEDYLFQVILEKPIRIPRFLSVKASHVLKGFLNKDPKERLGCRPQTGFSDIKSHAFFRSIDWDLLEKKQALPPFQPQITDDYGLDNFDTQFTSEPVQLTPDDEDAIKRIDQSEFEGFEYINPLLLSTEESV

[2] = molecular target: T2, Mitogen-activated protein kinase kinase kinase 5 (Homo sapiens) (UniProt Q99683); details: at 10 µM
T2 sequence (whole entry): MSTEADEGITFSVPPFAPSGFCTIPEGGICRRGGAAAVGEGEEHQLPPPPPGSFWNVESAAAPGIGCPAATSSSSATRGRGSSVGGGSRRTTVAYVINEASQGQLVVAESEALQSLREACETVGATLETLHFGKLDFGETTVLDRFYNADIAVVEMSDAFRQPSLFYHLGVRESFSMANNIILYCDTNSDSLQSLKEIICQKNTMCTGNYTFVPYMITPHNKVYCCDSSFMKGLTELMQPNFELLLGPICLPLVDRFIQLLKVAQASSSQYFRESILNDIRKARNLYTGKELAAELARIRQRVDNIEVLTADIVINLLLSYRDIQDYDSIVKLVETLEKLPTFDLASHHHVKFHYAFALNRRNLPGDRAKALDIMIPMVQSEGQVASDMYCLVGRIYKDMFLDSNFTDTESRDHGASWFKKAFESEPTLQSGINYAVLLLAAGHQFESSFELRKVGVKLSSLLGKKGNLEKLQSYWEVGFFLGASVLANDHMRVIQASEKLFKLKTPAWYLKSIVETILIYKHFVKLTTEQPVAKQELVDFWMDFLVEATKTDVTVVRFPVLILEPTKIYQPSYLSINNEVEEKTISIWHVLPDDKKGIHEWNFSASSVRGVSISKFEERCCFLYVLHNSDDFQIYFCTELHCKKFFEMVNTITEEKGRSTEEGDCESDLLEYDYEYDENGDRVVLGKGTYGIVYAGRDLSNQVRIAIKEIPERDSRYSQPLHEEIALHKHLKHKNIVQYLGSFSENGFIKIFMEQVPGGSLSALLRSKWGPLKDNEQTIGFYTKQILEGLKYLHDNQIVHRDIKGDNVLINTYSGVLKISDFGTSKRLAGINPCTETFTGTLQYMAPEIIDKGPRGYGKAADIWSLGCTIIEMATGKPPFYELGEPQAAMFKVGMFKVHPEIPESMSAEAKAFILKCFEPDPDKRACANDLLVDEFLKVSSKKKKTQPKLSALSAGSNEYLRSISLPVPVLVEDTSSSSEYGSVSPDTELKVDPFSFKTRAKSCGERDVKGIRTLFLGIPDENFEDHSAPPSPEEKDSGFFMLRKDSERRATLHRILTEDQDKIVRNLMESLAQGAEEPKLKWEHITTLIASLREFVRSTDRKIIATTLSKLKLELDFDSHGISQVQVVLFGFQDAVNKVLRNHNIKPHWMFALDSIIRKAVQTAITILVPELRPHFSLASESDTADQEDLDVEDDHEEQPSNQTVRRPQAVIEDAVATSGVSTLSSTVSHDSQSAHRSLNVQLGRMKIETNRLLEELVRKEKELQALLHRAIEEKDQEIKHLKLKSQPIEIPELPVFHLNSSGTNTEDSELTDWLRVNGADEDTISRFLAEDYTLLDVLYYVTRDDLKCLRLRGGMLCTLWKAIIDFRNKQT

[3] = molecular target: Tyrosine-protein kinase ABL1 (Homo sapiens) (UniProt P00519); details: at 10 µM
[4] = molecular target: Tyrosine-protein kinase ABL2 (Homo sapiens) (UniProt P42684); details: at 1 µM
[5] = molecular target: Tyrosine-protein kinase ABL2 (Homo sapiens) (UniProt P42684); details: at 10 µM
[6] = molecular target: T3, Aurora kinase A (Homo sapiens) (UniProt O14965); details: at 1 µM
T3 sequence (whole entry): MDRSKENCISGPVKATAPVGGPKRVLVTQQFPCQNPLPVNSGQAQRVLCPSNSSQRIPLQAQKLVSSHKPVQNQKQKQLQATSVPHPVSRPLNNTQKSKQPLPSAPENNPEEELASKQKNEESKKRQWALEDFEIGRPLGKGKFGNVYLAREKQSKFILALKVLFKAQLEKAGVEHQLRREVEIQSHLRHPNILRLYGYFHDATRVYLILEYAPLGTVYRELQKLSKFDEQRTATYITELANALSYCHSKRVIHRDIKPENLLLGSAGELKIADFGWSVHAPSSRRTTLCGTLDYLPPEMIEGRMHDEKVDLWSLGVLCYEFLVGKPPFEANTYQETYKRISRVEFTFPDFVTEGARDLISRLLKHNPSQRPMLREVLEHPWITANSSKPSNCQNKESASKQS

[7] = molecular target: T3, Aurora kinase A (Homo sapiens); details: at 10 µM
[8] = molecular target: Aurora kinase B (Homo sapiens) (UniProt Q96GD4); details: at 1 µM
[9] = molecular target: Aurora kinase B (Homo sapiens) (UniProt Q96GD4); details: at 10 µM
[10] = molecular target: T4, Aurora kinase C (Homo sapiens) (UniProt Q9UQB9); details: at 1 µM
T4 sequence (whole entry): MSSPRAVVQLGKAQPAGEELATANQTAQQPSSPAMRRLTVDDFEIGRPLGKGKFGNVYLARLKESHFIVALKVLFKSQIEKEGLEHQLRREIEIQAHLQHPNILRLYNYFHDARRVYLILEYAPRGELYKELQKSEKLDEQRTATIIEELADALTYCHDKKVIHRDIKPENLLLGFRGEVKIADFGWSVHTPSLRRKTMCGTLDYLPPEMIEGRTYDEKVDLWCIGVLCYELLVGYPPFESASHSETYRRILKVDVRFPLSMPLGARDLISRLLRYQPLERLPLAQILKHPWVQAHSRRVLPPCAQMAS

[11] = molecular target: T4, Aurora kinase C (Homo sapiens); details: at 10 µM
[12] = molecular target: Tyrosine-protein kinase receptor UFO (Homo sapiens) (UniProt P30530); details: at 1 µM
[13] = molecular target: Tyrosine-protein kinase receptor UFO (Homo sapiens) (UniProt P30530); details: at 10 µM
[14] = molecular target: Protein-tyrosine kinase 6 (Homo sapiens) (UniProt Q13882); details: at 1 µM
[15] = molecular target: Protein-tyrosine kinase 6 (Homo sapiens) (UniProt Q13882); details: at 10 µM
[16] = molecular target: Tyrosine-protein kinase BTK (Homo sapiens) (UniProt Q06187); details: at 1 µM
[17] = molecular target: Tyrosine-protein kinase BTK (Homo sapiens) (UniProt Q06187); details: at 10 µM
[18] = molecular target: Tyrosine-protein kinase Blk (Homo sapiens) (UniProt P51451); details: at 1 µM
[19] = molecular target: Tyrosine-protein kinase Blk (Homo sapiens) (UniProt P51451); details: at 10 µM
[20] = molecular target: Tyrosine-protein kinase ABL1 (Homo sapiens) (UniProt P00519); details: at 1 µM

Chain of Tyrosine-protein kinase receptor UFO (Homo sapiens) (P30530 whole entry): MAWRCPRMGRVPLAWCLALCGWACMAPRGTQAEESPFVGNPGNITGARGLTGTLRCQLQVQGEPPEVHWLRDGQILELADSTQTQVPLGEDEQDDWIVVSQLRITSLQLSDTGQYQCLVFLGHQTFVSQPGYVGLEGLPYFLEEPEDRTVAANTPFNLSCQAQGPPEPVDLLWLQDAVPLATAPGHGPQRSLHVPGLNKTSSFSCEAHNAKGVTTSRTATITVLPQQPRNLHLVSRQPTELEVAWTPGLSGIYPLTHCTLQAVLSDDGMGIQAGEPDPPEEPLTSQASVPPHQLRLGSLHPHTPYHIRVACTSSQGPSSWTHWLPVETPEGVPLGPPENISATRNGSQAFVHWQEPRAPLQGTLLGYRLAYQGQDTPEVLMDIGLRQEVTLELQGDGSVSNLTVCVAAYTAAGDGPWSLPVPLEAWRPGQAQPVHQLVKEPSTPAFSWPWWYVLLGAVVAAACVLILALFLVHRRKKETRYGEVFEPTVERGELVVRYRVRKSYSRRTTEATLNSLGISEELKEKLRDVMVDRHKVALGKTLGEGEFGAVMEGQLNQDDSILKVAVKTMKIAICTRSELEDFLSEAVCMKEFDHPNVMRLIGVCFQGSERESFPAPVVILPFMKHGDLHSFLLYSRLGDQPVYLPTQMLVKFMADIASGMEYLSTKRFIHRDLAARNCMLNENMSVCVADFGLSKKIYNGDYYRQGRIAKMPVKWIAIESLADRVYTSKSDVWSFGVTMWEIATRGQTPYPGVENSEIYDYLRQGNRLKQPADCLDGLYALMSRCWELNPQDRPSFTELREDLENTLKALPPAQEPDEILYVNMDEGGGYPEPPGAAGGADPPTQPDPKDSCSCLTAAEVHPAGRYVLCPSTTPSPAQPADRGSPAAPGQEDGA
Chain of Protein-tyrosine kinase 6 (Homo sapiens) (Q13882 whole entry, looked up): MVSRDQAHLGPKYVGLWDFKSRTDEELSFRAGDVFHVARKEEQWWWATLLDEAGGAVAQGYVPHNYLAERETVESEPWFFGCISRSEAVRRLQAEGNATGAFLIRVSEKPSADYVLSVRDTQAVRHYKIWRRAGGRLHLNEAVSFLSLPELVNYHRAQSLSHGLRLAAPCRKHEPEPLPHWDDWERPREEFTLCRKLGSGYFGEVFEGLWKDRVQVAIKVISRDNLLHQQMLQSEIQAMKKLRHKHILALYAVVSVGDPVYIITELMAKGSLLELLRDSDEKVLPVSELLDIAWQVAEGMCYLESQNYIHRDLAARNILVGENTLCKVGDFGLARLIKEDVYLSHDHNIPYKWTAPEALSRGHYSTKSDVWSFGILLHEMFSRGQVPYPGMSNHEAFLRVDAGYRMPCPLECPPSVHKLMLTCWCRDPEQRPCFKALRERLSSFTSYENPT
Chain of Tyrosine-protein kinase ABL2 (Homo sapiens) (P42684 whole entry): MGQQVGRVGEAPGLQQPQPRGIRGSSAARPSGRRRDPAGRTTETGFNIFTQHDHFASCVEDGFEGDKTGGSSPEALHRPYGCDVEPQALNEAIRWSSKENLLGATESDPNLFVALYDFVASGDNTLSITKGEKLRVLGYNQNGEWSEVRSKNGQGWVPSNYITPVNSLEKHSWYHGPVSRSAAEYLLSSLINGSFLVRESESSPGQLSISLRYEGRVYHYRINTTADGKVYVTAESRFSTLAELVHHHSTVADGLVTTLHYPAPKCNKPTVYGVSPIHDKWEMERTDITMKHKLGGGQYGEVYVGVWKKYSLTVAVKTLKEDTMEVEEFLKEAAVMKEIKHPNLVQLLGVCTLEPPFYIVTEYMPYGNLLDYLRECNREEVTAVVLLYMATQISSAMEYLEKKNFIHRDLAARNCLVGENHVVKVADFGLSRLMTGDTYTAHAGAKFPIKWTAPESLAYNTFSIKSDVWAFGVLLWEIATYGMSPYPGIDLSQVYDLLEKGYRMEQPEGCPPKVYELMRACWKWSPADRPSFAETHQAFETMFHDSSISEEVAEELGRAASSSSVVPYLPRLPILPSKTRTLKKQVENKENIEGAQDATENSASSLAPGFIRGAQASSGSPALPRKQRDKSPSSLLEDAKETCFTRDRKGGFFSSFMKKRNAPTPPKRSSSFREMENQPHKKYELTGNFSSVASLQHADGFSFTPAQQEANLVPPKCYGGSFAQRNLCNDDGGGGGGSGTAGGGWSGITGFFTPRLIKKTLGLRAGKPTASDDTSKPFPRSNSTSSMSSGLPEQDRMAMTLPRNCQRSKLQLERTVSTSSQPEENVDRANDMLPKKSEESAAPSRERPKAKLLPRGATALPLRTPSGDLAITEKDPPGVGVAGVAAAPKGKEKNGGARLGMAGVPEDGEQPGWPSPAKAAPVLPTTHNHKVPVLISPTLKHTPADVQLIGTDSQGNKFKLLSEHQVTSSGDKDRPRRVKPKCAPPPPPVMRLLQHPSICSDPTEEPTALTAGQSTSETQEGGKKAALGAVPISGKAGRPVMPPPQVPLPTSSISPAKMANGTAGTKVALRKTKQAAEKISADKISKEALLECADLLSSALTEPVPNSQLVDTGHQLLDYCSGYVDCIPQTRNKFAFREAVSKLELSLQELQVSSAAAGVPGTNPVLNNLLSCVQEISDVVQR
Chain of Aurora kinase B (Homo sapiens) (Q96GD4 whole entry): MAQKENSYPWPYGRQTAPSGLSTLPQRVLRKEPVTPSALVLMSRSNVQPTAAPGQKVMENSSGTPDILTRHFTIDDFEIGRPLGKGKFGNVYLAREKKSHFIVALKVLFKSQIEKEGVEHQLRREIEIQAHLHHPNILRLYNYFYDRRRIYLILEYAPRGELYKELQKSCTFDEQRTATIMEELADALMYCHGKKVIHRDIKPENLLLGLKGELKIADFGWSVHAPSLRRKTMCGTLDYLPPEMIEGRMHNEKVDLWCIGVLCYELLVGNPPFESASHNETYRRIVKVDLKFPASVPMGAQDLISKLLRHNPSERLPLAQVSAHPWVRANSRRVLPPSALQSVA
Chain of Tyrosine-protein kinase Blk (Homo sapiens) (P51451 2-505 limits assumed): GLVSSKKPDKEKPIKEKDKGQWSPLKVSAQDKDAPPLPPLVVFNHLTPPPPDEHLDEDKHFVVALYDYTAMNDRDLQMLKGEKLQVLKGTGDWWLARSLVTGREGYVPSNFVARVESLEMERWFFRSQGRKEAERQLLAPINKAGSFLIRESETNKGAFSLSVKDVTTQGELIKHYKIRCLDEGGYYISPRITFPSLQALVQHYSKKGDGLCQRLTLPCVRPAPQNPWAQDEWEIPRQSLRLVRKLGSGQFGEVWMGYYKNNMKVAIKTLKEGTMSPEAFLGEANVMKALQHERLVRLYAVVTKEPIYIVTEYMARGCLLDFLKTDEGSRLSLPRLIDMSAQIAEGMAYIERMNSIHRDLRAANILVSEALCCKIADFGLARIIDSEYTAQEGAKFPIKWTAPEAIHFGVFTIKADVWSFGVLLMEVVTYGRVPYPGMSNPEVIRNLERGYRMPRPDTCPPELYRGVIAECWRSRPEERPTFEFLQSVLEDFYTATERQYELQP
Chain of Tyrosine-protein kinase ABL1 (Homo sapiens) (P00519 whole entry): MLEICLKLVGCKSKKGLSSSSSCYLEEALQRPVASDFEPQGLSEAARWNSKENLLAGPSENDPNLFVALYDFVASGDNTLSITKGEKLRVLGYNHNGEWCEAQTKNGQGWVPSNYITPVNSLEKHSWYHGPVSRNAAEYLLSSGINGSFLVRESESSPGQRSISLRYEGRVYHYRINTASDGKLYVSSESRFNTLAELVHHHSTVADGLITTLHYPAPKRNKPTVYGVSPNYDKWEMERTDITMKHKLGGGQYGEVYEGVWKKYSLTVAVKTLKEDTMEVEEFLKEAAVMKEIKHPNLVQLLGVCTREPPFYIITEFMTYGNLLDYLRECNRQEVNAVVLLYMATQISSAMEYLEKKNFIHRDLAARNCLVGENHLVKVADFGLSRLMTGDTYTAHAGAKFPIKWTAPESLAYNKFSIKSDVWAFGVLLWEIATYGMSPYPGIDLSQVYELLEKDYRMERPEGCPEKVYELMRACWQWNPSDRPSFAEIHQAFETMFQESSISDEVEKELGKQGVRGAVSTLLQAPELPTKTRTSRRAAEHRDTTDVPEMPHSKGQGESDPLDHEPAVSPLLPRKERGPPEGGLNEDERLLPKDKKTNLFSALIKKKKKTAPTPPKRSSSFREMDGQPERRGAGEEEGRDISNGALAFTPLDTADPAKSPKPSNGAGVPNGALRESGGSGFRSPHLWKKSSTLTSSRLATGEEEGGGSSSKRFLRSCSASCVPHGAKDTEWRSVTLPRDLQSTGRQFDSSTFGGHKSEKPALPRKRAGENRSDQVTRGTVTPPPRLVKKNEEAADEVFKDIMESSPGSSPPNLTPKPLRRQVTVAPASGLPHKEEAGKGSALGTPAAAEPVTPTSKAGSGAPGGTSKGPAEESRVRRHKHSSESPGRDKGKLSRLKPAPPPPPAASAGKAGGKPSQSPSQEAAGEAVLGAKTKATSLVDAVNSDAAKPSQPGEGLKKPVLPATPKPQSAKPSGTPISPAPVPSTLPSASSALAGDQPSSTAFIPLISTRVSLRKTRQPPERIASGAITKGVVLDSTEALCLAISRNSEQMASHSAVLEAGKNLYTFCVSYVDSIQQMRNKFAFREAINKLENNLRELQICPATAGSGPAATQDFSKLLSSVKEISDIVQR

SMILES | residual activity [1] | residual activity [2] [%] | residual activity [3] [%] | residual activity [4] [%] | residual activity [5] [%] | residual activity [6] [%] | residual activity [7] [%] | residual activity [8] [%] | residual activity [9] [%] | residual activity [10] [%] | residual activity [11] [%] | residual activity [12] [%] | residual activity [13] [%] | residual activity [14] [%] | residual activity [15] [%] | residual activity [16] [%] | residual activity [17] [%] | residual activity [18] [%] | residual activity [19] [%] | residual activity [20] [%]
Nc1ncnc2c1c(-c1ccc(Oc3ccccc3)cc1)cn2C1CCCC1 | 99% (inactive) | 85 | 6 | 80 | 21 | 35 | 7 | 43 | 6 | 87 | 54 | 58 | 21 | 0 | -1 | 1 | 1 | 0 | 0 | –
COc1ccc(-c2cnc3c(-c4ccsc4)cnn3c2)cc1 | – | 88 | 97 | 88 | 94 | – | – | – | – | 95 | 63 | 94 | 95 | – | – | – | – | – | – | 76
O=C1NC(=O)C(c2c[nH]c3ccccc23)=C1c1c[nH]c2ccccc12 | 78% (inactive) | – | 68 | 78 | 25 | 80 | 45 | 76 | 20 | 114 | – | – | 56 | – | – | 100 | 67 | – | 23 | –
NC(=O)Nc1sc(-c2ccc(F)cc2)cc1C(N)=O | 114% (inactive) | – | 32 | 71 | 19 | 32 | 3 | 1 | 2 | 9 | 3 | 77 | 24 | 77 | 26 | 38 | 1 | 39 | 4 | 63
Cn1sc(=O)n(Cc2ccccc2)c1=O | – | 92 | 83 | – | 90 | 83 | 91 | 88 | 66 | 76 | 77 | 96 | 66 | 96 | 95 | 91 | 91 | – | – | 84
COc1ccc(CNC(=O)Nc2ncc([N+](=O)[O-])s2)cc1 | 104% (inactive) | – | – | 115 | – | – | 113 | – | – | 75 | 78 | – | – | 24 | 17 | 42 | 35 | – | – | –
NCCNc1ncc(C(N)=O)c(Nc2cccc(C(F)(F)F)c2)n1 | 101% (inactive) | 78 | – | – | – | 81 | – | 104 | 46 | – | – | 74 | 58 | 74 | 14 | – | – | 79 | 12 | 103
O=C1C(Cl)=C(N2C(=O)CCC2=O)C(=O)c2ccccc21 | – | 91 | 66 | 97 | 83 | – | – | 73 | 36 | 67 | 62 | – | 80 | – | – | 91 | 95 | – | 95 | 92
COc1cc2c(cc1OC)-c1n[nH]c(Nc3cccc(F)c3)c1C2 | 111% (inactive) | – | – | – | – | 47 | 22 | 43 | 6 | – | – | 71 | 50 | 78 | 25 | 22 | 4 | 14 | 2 | –
CCCCc1c(-c2ccc(O)cc2)[nH]c2nccnc12 | – | 83 | 44 | 75 | 60 | 6 | 20 | 2 | 0 | 50 | 49 | 92 | 75 | 31 | 29 | 33 | 10 | 73 | 50 | 81
Nc1ncnc2c1cnn2-c1ccccc1 | – | 101 | 76 | – | – | – | 95 | – | 68 | 97 | 53 | – | – | 98 | 96 | 94 | 99 | – | 88 | 100
N#C/C(=C1/Nc2ccccc2S1)c1ccnc(NCCc2cccnc2)n1 | – | 79 | 80 | 99 | 76 | 64 | 48 | – | – | – | – | – | – | 60 | 37 | 96 | 43 | – | – | 115
Nc1n[nH]c2nc3ccccc3nc12 | – | 75 | 73 | 87 | 83 | 91 | 77 | 77 | 26 | 72 | 30 | 94 | 96 | – | – | 88 | 88 | 89 | 88 | 85
O=C1NC(=O)c2c1c1c3ccccc3[nH]c1n1cncc21 | – | 96 | 62 | 91 | 56 | 14 | 1 | 3 | 0 | 37 | 12 | 86 | 71 | 81 | 53 | 70 | 34 | 57 | 8 | 80
